One molecule from ChEMBL document CHEMBL2218924, “A broad activity screen in support of a chemogenomic map for kinase signalling research and drug discovery” (Biochem J, 2013) can be followed below.

Assay [1] has as its target Tyrosine-protein kinase SYK (Homo sapiens) (UniProt P43405). The following applies: at 10 µM.
Assay [2] deals with T1, Mitogen-activated protein kinase kinase kinase 7 (Homo sapiens) (UniProt O43318).
T1 sequence (whole entry): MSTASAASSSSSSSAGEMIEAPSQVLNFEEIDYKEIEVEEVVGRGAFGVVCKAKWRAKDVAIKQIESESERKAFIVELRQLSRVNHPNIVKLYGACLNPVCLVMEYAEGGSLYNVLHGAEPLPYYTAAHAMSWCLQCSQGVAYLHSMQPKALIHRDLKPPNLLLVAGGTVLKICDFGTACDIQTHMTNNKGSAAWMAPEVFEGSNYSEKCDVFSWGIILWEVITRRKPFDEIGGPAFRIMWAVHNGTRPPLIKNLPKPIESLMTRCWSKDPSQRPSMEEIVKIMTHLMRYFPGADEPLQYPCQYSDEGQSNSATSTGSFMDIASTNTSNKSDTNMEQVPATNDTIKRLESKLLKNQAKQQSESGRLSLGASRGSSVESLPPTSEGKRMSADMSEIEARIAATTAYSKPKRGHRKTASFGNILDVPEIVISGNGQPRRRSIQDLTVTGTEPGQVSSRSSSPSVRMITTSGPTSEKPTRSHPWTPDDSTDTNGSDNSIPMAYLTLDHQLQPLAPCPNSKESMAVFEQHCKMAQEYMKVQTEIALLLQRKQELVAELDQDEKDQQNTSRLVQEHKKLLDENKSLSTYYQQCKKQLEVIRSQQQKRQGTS
The settings on record: at 1 µM.

The target in assay [3] is T1, Mitogen-activated protein kinase kinase kinase 7 (Homo sapiens). The settings on record: at 10 µM.
The target of assay [4] is T2, Serine/threonine-protein kinase TAO1 (Homo sapiens) (UniProt Q7L7X3).
T2 sequence (whole entry): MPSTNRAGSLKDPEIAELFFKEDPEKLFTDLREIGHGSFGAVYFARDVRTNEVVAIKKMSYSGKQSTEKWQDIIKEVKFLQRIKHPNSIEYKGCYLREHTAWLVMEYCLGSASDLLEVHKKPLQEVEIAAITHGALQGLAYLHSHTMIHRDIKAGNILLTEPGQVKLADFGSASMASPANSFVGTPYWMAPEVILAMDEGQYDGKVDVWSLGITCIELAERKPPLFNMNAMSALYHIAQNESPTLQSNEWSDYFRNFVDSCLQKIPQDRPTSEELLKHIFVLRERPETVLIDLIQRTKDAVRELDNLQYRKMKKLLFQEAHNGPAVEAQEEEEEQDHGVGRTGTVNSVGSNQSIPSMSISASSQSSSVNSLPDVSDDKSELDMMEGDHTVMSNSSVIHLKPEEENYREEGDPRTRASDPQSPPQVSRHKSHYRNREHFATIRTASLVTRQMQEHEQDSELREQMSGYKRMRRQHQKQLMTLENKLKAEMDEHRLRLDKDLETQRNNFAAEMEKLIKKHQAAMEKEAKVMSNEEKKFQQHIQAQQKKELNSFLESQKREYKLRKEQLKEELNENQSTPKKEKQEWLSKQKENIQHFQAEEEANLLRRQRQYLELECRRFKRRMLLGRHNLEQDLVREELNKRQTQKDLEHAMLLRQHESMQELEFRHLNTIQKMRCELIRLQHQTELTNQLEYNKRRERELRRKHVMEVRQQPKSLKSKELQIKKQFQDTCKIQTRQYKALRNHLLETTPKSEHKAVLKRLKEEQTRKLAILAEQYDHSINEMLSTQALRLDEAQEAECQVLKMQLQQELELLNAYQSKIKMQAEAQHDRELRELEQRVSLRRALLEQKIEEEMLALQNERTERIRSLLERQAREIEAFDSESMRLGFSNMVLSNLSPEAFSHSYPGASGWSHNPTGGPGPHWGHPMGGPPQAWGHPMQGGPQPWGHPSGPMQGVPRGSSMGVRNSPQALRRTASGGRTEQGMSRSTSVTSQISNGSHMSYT
The settings on record: at 10 µM.

The target in assay [5] is T3, Serine/threonine-protein kinase TAO2 (Homo sapiens) (UniProt Q9UL54).
T3 sequence (whole entry): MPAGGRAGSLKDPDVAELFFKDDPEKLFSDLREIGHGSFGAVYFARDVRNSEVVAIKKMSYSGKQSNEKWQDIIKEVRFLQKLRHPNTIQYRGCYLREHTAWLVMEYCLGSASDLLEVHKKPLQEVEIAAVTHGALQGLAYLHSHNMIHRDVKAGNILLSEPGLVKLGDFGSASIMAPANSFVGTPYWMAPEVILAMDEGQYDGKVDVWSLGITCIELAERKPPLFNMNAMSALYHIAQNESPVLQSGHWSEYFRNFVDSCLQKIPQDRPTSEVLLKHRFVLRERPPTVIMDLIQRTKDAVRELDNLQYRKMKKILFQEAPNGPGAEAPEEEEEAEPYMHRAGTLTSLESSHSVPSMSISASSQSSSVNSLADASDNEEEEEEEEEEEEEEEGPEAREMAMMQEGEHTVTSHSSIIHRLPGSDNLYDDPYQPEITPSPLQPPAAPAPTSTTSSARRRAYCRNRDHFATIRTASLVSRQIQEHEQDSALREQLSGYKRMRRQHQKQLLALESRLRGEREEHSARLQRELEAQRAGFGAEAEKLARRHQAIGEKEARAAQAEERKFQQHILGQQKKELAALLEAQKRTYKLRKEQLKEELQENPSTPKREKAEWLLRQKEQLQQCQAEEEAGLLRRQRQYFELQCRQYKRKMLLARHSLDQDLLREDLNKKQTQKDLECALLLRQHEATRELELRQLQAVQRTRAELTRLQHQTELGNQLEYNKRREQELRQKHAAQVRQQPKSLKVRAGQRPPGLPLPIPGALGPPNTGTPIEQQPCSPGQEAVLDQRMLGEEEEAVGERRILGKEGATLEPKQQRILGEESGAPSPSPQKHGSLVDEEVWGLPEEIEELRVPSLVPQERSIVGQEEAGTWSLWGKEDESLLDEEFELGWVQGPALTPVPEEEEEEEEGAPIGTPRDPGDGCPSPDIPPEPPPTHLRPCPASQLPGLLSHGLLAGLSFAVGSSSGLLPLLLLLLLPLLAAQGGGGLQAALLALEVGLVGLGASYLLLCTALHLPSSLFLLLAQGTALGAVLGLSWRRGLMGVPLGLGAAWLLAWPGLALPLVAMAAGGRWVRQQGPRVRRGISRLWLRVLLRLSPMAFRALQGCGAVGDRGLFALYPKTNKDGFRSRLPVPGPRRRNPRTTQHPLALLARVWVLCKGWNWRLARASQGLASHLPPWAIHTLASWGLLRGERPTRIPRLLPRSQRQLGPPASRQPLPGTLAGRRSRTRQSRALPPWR
The settings on record: at 1 µM.

Assay [6] concerns the target T3, Serine/threonine-protein kinase TAO2 (Homo sapiens). The settings on record: at 10 µM.
The target in assay [7] is T4, Serine/threonine-protein kinase TAO3 (Homo sapiens) (UniProt Q9H2K8).
T4 sequence (whole entry): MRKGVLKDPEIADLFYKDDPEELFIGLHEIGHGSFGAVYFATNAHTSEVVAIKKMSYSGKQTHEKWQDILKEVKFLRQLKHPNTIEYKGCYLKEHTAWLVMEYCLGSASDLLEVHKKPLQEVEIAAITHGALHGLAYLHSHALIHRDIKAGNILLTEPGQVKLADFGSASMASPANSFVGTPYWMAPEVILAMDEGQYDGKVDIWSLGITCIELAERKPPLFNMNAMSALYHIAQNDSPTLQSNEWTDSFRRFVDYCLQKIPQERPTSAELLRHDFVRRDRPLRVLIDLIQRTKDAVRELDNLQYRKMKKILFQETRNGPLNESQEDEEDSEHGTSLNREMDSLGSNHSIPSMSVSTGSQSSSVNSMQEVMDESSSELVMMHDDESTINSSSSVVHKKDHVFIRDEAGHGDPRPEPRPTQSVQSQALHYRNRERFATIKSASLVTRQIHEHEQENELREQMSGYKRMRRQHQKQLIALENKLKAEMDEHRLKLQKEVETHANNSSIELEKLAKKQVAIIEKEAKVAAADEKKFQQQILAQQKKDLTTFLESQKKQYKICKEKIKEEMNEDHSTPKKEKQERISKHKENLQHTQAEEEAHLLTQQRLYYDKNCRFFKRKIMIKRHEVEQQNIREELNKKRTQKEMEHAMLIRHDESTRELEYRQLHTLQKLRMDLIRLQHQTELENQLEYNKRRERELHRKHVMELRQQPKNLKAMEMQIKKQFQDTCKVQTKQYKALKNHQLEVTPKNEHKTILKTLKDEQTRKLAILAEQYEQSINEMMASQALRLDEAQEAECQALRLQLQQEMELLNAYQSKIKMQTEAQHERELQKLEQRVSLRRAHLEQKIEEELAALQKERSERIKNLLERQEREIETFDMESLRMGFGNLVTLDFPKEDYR
The following applies: at 1 µM.

The target of assay [8] is T4, Serine/threonine-protein kinase TAO3 (Homo sapiens). The following applies: at 10 µM.
For assay [9], the target named is T5, Serine/threonine-protein kinase TBK1 (Homo sapiens) (UniProt Q9UHD2).
T5 sequence (whole entry): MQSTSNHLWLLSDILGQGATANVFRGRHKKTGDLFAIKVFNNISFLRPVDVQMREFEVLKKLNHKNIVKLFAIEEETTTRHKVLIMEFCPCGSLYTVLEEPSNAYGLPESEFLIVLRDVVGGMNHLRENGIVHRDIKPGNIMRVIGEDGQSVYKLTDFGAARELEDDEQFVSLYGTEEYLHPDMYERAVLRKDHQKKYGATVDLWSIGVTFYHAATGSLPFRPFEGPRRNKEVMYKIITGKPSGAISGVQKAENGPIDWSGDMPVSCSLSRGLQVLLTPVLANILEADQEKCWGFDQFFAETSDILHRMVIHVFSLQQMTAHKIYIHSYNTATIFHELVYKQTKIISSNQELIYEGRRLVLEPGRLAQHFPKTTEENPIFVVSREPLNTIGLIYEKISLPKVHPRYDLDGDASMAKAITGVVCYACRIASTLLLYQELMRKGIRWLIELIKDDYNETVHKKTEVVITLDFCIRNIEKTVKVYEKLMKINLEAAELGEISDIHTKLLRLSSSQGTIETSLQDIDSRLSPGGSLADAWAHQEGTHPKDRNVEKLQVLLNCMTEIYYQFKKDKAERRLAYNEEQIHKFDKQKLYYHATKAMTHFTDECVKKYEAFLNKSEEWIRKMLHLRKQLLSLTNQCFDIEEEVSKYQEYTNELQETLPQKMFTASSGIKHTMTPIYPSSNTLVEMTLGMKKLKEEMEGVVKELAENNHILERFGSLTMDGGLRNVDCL
The settings on record: at 1 µM.

The target of assay [10] is T5, Serine/threonine-protein kinase TBK1 (Homo sapiens). The following applies: at 10 µM.
The target in assay [11] is T6, TGF-beta receptor type-1 (Homo sapiens) (UniProt P36897).
T6 sequence (whole entry): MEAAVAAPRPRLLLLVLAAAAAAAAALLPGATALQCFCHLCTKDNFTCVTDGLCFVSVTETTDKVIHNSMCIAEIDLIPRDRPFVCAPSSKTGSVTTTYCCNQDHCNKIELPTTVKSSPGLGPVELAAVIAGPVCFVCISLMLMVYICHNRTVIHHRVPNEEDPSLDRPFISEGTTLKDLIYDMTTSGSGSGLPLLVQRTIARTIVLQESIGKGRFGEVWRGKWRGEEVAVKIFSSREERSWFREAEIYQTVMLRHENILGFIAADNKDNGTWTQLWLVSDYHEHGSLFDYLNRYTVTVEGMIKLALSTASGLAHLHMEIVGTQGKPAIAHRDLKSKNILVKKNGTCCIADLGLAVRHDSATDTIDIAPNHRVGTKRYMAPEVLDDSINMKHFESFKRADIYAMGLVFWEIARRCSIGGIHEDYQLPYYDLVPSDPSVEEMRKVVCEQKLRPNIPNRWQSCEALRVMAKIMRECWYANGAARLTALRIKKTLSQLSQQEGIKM
The settings on record: at 1 µM.

Assay [12] has as its target T6, TGF-beta receptor type-1 (Homo sapiens). The following applies: at 10 µM.
The target of assay [13] is T7, Inhibitor of nuclear factor kappa-B kinase subunit alpha (Homo sapiens) (UniProt O15111).
T7 sequence (whole entry): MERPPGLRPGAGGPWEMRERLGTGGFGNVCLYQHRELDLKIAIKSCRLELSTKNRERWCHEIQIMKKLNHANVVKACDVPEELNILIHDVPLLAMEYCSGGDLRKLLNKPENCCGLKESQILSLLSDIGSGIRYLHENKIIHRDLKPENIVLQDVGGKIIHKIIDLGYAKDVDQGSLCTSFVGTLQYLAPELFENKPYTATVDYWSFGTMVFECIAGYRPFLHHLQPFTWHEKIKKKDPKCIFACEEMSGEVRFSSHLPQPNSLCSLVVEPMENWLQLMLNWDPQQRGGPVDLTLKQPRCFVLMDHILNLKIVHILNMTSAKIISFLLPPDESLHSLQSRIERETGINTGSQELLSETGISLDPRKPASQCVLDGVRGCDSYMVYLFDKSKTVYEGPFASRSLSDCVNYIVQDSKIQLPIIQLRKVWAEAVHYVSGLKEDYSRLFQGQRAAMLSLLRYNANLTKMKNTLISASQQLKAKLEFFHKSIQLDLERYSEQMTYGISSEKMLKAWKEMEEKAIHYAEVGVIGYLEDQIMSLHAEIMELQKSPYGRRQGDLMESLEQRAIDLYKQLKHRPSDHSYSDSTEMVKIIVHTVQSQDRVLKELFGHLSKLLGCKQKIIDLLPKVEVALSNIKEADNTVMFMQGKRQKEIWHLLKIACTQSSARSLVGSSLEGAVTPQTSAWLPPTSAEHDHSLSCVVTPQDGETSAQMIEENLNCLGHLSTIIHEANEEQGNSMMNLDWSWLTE
The following applies: at 1 µM.

The target in assay [14] is T7, Inhibitor of nuclear factor kappa-B kinase subunit alpha (Homo sapiens). The settings on record: at 10 µM.

As for `c1ccc(-c2n[nH]c3c2oc2ccccc23)cc1`, the residual activity turned out to be 82% in [1]; 88% in assay [2]; 100% in assay [3]; 72% in assay [4]; 98% in assay [5]; 78% in assay [6]. For the same molecule, the residual activity stood at 95% in [7]; 73% in [8]; 67% in assay [9]; 55% in [10]; 82% in [11]; 88% in assay [12]. For the same molecule, the residual activity in [13] amounted to 97%; in assay [14] it was 88%.
